Screening data: PubChem, National Center for Advancing Translational Sciences (NCATS)
The sample as a whole holds a higher share of hits than the screen did.
Pf Dd2 growth = inhibitors of Plasmodium falciparum Dd2 growth; P. falciparum Dd2 growth, SYBR Green, 72 h; hit rate 4.3% among 120,000; Potency, µM (series often up to 28.9 µM), actives largely listed as inhibitors; AID 1347417; active = well fitted inhibition curve with a large enough effect; also: nearly all actives have a fitted effect of over 65% in size
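Infected erythrocytes (Dd2, 0.3% parasitemia, 2.5% hematocrit final) are added to compound in RPMI-1640/Albumax II medium, grown 72 h at 37C in low oxygen, then lysed with saponin/Triton-X containing SYBR Green and read by fluorescence.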
Each line names hits and unclear results; the compound was inactive in the other large screens.

CCOc1ccccc1NC(=O)CN1C(=O)NC(c2ccccc2OCC)C2=C1COC2=O (stereo unspecified)	none
O=C(Cn1nc2c(cc1=O)CCCC2)N1CCN(c2ccc(Cl)cc2)CC1	none
CS(=O)(=O)N1CCC(C2CCN(C(=O)c3ccc(Cl)s3)C2)CC1 (stereo unspecified)	none
CNC(=O)[C@@H](c1ccc(OC)cc1)N1CCC[C@H]1C(=O)N1CCC1	none
COCCOCc1nc(C2CCN(C(=O)NCCc3ccccc3)CC2)no1	none
O=C(NCCc1ccccc1F)C1CN(c2cccc(Cl)c2)C(=O)N1 (stereo unspecified)	none
COc1ccccc1CNC(=O)Cc1c(C)c2c(cc(C)c3c(C)c(C)oc32)oc1=O	none
Cc1ccc(-n2nc3c(N4CCC(C(=O)NC5CCCCC5)CC4)nnc(C)c3c2C)cc1	none
CN(Cc1ccccc1)C(=O)C[C@@H]1CCNC[C@@H]1Cc1cc(CN(C)c2ccccc2)on1	none
COc1cc(NC(=O)N2CCCC2c2nncn2C2CCCC2)cc(OC)c1 (stereo unspecified)	none
O=C(O)c1cccc(C2CCCN(C(=O)Cc3cc(F)c(F)c(F)c3)C2)c1 (stereo unspecified)	none
Cc1ccc(NC(=O)Cn2ccn3nc(-c4ccccc4)c(CO)c3c2=O)cc1Cl	none
CC(=O)N[C@H]1C[C@@H](Cc2cc(CN(C)C)on2)C1(C)C	none
CCOc1ccccc1NC(=O)c1sc2nc3c(cc2c1N)CN(Cc1ccccc1)CC3	Pf Dd2 growth 10µM
CCC1(C(=O)Nc2cccc(OC)c2)CCCCC(=O)N1 (stereo unspecified)	none
O=C(NC1CC(=O)N(c2ccccc2)C1)c1ccc(S(=O)(=O)N2CCOCC2)cc1 (stereo unspecified)	none
CN1C(=O)c2cccn2CC1CNC(=O)C1CCCC1 (stereo unspecified)	none
Cc1[nH]ncc1CNC(=O)C1CCN(C(=O)c2ncn3c2COC(c2ccc(F)cc2)C3)CC1 (stereo unspecified)	none
C=C[C@H]1CN2CC[C@H]1C[C@@H]2CNS(=O)(=O)c1cccc(F)c1	none
Cc1ccc2[nH]c(=O)c3cc(C(=O)NCCCN4CCC(C)CC4)sc3c2c1	Pf Dd2 growth 8.9µM
COc1ccc(NC(=O)CSC2=Nc3ccccc3C3=NC(CCC(=O)NC4CCCCC4)C(=O)N23)cc1 (stereo unspecified)	none
Cc1ccc(CN2Cc3[nH]cnc3C[C@H]2c2nc(-c3ccc4ccccc4c3)no2)cc1	none
CC(C)(C)OC(=O)N1CCC(c2c(C(=O)NCc3ccccc3)cnn2-c2cccc(F)c2)CC1	Pf Dd2 growth 10µM
CCc1noc(-c2cn(C3CCN(C(=O)c4ccc(C)s4)CC3)nn2)n1	none
O=C(Nc1nc2n(n1)C(c1ccc(F)cc1)C=C(c1ccccc1)N2)c1cccc([N+](=O)[O-])c1 (stereo unspecified)	Pf Dd2 growth 3.16µM
Cc1ccc(C#N)c(=O)n1CC(=O)Nc1ccccc1C(F)(F)F	none
CCO[C@H]1CN(C(=O)c2ccccc2Cc2ccc(C)c(F)c2)C[C@@H]1O	none
CN(C)Cc1cc(C[C@@H]2C[C@H](NC(=O)CC(C)(C)C)C2(C)C)no1	Pf Dd2 growth 14.1µM
CC[C@H]1CN2CC[C@H]1C[C@@H]2CNC(=S)Nc1ccc(N(C)C)cc1	none
COCCOc1cc(C)c2c(c1C)C[C@H](C(C)C(=O)NC(C)(C)C)CC2 (stereo partly specified)	none
O=C(Nc1ccc(Cl)cc1)c1cc2n(n1)CC(c1ccc(Cl)cc1)OC2 (stereo unspecified)	none
Cc1nc(C(=O)N2CCOc3c(O)cc(-c4cccc(Cl)c4)cc3C2)cs1	none
O=C(NCc1cccs1)c1ccc(Cn2c(SCc3cccc(F)c3)nc3cccnc32)cc1	none
COc1ccc(C2=C(C(C)=O)Sc3nnc(-c4ccc(C)cc4)n3N2C(C)=O)cc1OC	Pf Dd2 growth 2.51µM
COc1ccc(-c2nn3c(-c4ccccc4C)nnc3c3ccccc23)cc1	Pf Dd2 growth 11µM
COc1ccc(CNC(=O)COc2ccc(NC(=O)C3CC3)cn2)cc1	none
Cn1c(Cn2cccn2)nnc1C1CCCN(C(=O)Cc2cccnc2)C1 (stereo unspecified)	none
COc1ccc(NC(=O)O[C@@H]2CO[C@H]3[C@@H]2OC[C@@H]3NC(=O)Nc2cccc(C(F)(F)F)c2)cc1	none
CC(=O)N1CC[C@H](c2nc3ccc(F)cc3[nH]2)C1	none
COCc1nc(-c2ccc(OC3CN(C(=O)c4cc(C)n(C)n4)C3)cc2)no1	Pf Dd2 growth 7.9µM
CCc1noc(-c2cn(C3CCCN(C(=O)c4ccc(OC(F)(F)F)cc4)C3)nn2)n1 (stereo unspecified)	none
CCN(CC)C(=O)N1CCC(Oc2ccc(-c3noc(COC)n3)cc2)C1 (stereo unspecified)	none
COc1ccc(-c2nc3c(c(SC)n2)Cc2c(CO)cnc(C)c2O3)cc1	none
COc1cccc(NC(=O)c2cccc3c(=O)c4c([nH]c23)CCCC4)c1	Pf Dd2 growth 0.89µM
CC(=O)N1CC2(CCCN2C(=O)CCC(=O)O)Cc2ccccc21 (stereo unspecified)	none
CC(C)CCN1CC2(Cc3ccccc3NC2=O)C1	none
